From PubChem
Wnt act = activators of Wnt/beta-catenin signaling; Wnt/beta-catenin reporter cell assay, activator, plate reader; hit rate 1.2% among 300,000; activation, % at 9.35 µM; in the data active = activation above about 30%, passing the limit was not always enough; inconclusive = no clear call, values can overlap the other calls;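 also: 0% = neutral control wells and 100% = positive control wells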
HSF1 activator = increases HSF-1 driven luciferase reporter signal | NIH3T3-HGL HSF-1 luciferase reporter, MG132, 8 h; 100% = twice DMSO control signal | activation, % at 9 µM | hit rate 1.7% among 300,000;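 active = mean replicate activation of at least 50% with a set share of replicates each reaching 50%; inconclusive = only one of those two conditions met; inactive = mean below 50% and too few replicates reaching it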;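 also: 0% = median of the neutral control wells and 100% = twice that signal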
HSF1 inhib = HSF1 inhibition; hit rate 0.77% among 300,000; NIH3T3-HGL HSE-luciferase, MG132-induced, luminescence 8 h; hits give low values; activity change, negative = inhibition, % at 7.5 µM (by protocol); AID 2098;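 active = more than half of replicate wells show activity change below -50%, luminescence cut by over half; inconclusive = some wells, but at most half, below -50%; inactive = no replicate well below -50%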;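 also: luciferase reports HSF-1 transcriptional activity via heat shock element; 0% = median of DMSO wells and -100% = zero luminescence signal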
MITF TRPM1 HTS = activators of MITF-driven TRPM1 promoter activity in SK-MEL-5 cells; SK-MEL-5 TRPM1-promoter luciferase, 24 h; % of positive control, neutral wells = 0; activation, % at 12.5 µM; hit rate 0.75% among 300,000;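 active = mean activation of at least 80% with every replicate also reaching 80%; inconclusive = mean reaches 80% but some replicate falls short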;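 also: 0% = neutral control wells and 100% = parthenolide positive control wells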
SMARCA2 activ = increases SMARCA2 function in MMTV reporter cells; hit rate 1% among 370,000; MG213 cells, MMTV-luciferase reporter, dexamethasone, overnight; activation, % at 9.1 µM; in the data active = activation above about 7.8%;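 also: 0% = vehicle wells and 100% = reference activator wells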
esBAF inh = blocks esBAF chromatin remodeling in mouse ES cells. AID 602393. Bmi1-luciferase knock-in reporter, 24 h; 100% = twice the neutral-well signal. hit rate 2% among 350,000. reporter increase, % at 12.5 µM; in the data active = activation above about 40%; inconclusive = no clear call, values can overlap the other calls;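 also: 0% = median of the plate's neutral control wells and 100% = double that signal; a rise in the Bmi1 reporter signal indicates esBAF inhibition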
Numbers without * were called inactive; ? = inconclusive; · = no result given. This is a sample that favours compounds with a hit; in the whole collection about 4.3% have one here.

SMILES	Wnt act	HSF1 activator	HSF1 inhib	MITF TRPM1 HTS	SMARCA2 activ	esBAF inh
COc1ccc(NC(=O)N(C)C[C@@H]2OCCCC[C@H](C)Oc3ccc(NC(=O)Nc4ccccc4)cc3C(=O)N([C@H](C)CO)C[C@@H]2C)cc1	·	·	·	·	·	0
Cc1noc(C)c1NC(=O)Nc1ccc2c(c1)C(=O)N([C@H](C)CO)C[C@@H](C)[C@H](CN(C)CC1CC1)OCCCC[C@@H](C)O2	·	·	·	·	·	-2
CC(C)(C)[S@@](=O)N1Cc2cc(C(=O)NCc3ccc4c(c3)OCO4)nc(-c3cccc(-c4ccncc4)c3)c2[C@H]1CCO	·	·	·	·	·	6
Cn1cnc([N+](=O)[O-])c1S(=O)(=O)c1ccc(Cl)cc1	4	150*	127	-27	-14	·
CO[C@@H](C(=O)N(C)C[C@H]1OCc2ccccc2-c2c(n(C)c3ccccc23)C(=O)N([C@@H](C)CO)C[C@@H]1C)c1ccccc1	·	·	·	·	·	13
O=C(/C=C/c1ccco1)Oc1cccc2cccnc12	0	1	3	-16	-3	·
c1ccc(CN2CCN(Cc3nnc(-c4ccccc4)o3)CC2)cc1	1	3	2	-5	7.9*	·
CC(=O)Nc1ccc(NC(=O)c2oc3cc(C)c(C)cc3c2C)cc1	-2	·	·	11	-3	3
CC(=O)Nc1ccc(-c2csc(NCc3ccco3)n2)cc1	·	42	20	123*	4	·
O=C(Cc1cccs1)NCc1cccc(Cl)c1	8	26	15	61	7	50*
O=C(NC(=S)Nc1ccc(N2CCCCC2)c(Cl)c1)c1ccc2c(c1)OCCO2	-1	-64	-60*	-24	-4	6
O=c1oc(CCCO)cc2ccc(/C=C/c3cccc([N+](=O)[O-])c3)cc12	?	·	·	92*	6	49*
S=C(Nc1ccccc1)c1nc2ccccc2s1	56*	24	6	31	6	·
O=C(N1CCOCC1)C12CC3CC(C1)CC(C(=O)N1CCOCC1)(C3)C2	·	-6	1	·	-3	4
CCCCC(=O)/C=C/n1c(=S)oc2ccccc21	3	217*	176	-8	3	65*
N/C(=N\OC(=O)COc1ccc2ccccc2c1)c1ccccn1	36*	40	16	56	6	103*
Cc1ccc(N2CCN(C(=O)c3cn(CC4CCCCC4)nn3)C(C)C2)cc1 (stereo not given)	40*	?	53	70	4	·
Cc1noc(C)c1S(=O)(=O)Nc1ccc2c(c1)C(=O)N([C@@H](C)CO)C[C@H](C)[C@H](CN(C)C(=O)c1ccncc1)OCCCC[C@@H](C)O2	·	·	·	·	·	2
C[C@H]1CN([C@@H](C)CO)C(=O)c2cc(NC(=O)CCCN(C)C)ccc2O[C@@H]1CN(C)S(=O)(=O)c1cccs1	·	·	·	·	·	0
Cc1oc2c(c1C(=O)O)C(=O)c1ccccc1C2=O	2	28	16	-51	-3	-15
CNC(=O)c1ccsc1NC(=O)c1ccc(Cl)s1	-2	-72	-66*	·	1	16
O=C(/C=C/c1ccc(F)cc1)c1ccc(N2CCOCC2)cc1	17	-6	2	17	5	7
COc1ccc(S(=O)(=O)N(C)C[C@@H]2OCCCC[C@@H](C)Oc3ccc(NS(C)(=O)=O)cc3C(=O)N([C@@H](C)CO)C[C@@H]2C)cc1	·	·	·	·	·	-3
Cc1ccc(-n2ncc3c(NCc4ccc5c(c4)OCO5)ncnc32)c(C)c1	-3	-62	-55*	·	-2	-3
COc1ccc(Cn2cc(CN3CCc4onc(-c5ccc(Br)cc5)c4C3=O)nn2)cc1	32*	·	·	·	-3	·
COCCNc1oc(-c2ccccc2Cl)nc1C#N	-4	8	-2	31	0	55*
CCC(=O)NNC(=O)CSc1nnc(-c2ccccc2)c(-c2ccccc2)n1	0	-78	-74*	-6	-2	1
Cc1ccc(OCC(=O)N/N=C\c2ccc(-c3cccc(C(=O)O)c3)o2)c(C)c1	·	-9	-15	14	3	·
O=C(C[C@@H]1C=C[C@H](NC(=O)C2CCC2)[C@@H](CO)O1)NCc1ccncc1	·	·	·	·	·	1
